Holding throughout (assay): peptide microarray binding signal (635 nm), min-max normalized on array (fraction of array maximum); higher = stronger binding
Common to all, as to details: peptide region: H2A 1-13

Assay [1] concerns the target T1, HaloTag-ATRX ADD domain (163-292).
T1 chain: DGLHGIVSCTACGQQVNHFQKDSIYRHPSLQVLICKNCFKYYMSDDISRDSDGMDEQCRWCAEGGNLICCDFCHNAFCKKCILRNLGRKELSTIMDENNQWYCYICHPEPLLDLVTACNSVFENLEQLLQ
On the procedure:
(§1)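 Histone 13-mer peptides were synthesized as cellulose conjugates with a C-terminal 20-atom PEG linker and printed in triplicate on nitrocellulose. The sequence given is the unmodified backbone; PTMs (Kme1/2/3, Kac, Sph/Tph, Rme/Rme2a/Rme2s, Rcit) are listed in the label and the 'peptide modifications' condition. Slides were probed at 4 °C for 1 h with biotin-labelled (HQ)5-HaloTag reader fusions (ATRX-ADD, ING2-PHD) then streptavidin-Alexa647, or with rabbit histone antibodies then anti-rabbit Alexa647. The mean 635 nm signal of the triplicate spots was scaled 0-1 between the lowest and highest values on each array.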

Assay [2] deals with HaloTag-ING2 PHD (mouse Ing2 200-280). On the procedure: as §1
Assay [3] has as its target anti-H3K4me3 antibody ab8580. On the procedure:
as §1

The target in assay [4] is anti-H3K9me3 antibody ab8898. On the procedure: as §1
Setting [5] is: peptide modifications: H2AR3me2a, binder concentration: 1:2,000 dilution.
Setting [6] is: peptide modifications: H2AR3me2a, binder concentration: 1:10,000 dilution.
Setting [7] is: peptide modifications: H2AR3me2s, binder concentration: 1:2,000 dilution.
The mark [8] stands for this setting: peptide modifications: H2AR3me2s, binder concentration: 1:10,000 dilution.
[9] abbreviates: peptide modifications: H2AS1ph H2AK5ac, binder concentration: 1:2,000 dilution.
Setting [10] is: peptide modifications: H2AS1ph H2AK5ac, binder concentration: 1:10,000 dilution.
Setting [11] is: peptide modifications: H2AR3me1, binder concentration: 1:2,000 dilution.
[12] abbreviates: peptide modifications: H2AR3me1, binder concentration: 1:10,000 dilution.
The mark [13] stands for this setting: peptide modifications: H2AS1ph, binder concentration: 1:2,000 dilution.
[14] abbreviates: peptide modifications: H2AS1ph, binder concentration: 1:10,000 dilution.
The mark [15] stands for this setting: peptide modifications: H2AS1ph H2AR3cit, binder concentration: 1:2,000 dilution.
The mark [16] stands for this setting: peptide modifications: H2AS1ph H2AR3cit, binder concentration: 1:10,000 dilution.
Setting [17] is: peptide modifications: H2AR3me1 H2AK5ac, binder concentration: 1:2,000 dilution.
Where [18] appears, read: peptide modifications: H2AR3me1 H2AK5ac, binder concentration: 1:10,000 dilution.
Setting [19] is: peptide modifications: H2AR3cit, binder concentration: 1:2,000 dilution.
Where [20] appears, read: peptide modifications: H2AR3cit, binder concentration: 1:10,000 dilution.
Where [21] appears, read: peptide modifications: H2AS1ph H2AR3me1, binder concentration: 1:2,000 dilution.
Setting [22] is: peptide modifications: H2AS1ph H2AR3me1, binder concentration: 1:10,000 dilution.
[23] abbreviates: binder concentration: 1:2,000 dilution.
[24] abbreviates: binder concentration: 1:10,000 dilution.

± gives the standard deviation.

Take SGRGKQGGKARAK [H2A 1-13 S G Rme2a G K Q G G K A R A K]: the “peptide microarray binding signal” value was 0.005172 ± 5e-05 in assay [1] (peptide modifications: H2AR3me2a, binder concentration: 50 nM); 0.0126 ± 0.00024 in assay [1] (peptide modifications: H2AR3me2a, binder concentration: 500 nM); 0.00382 ± 0.0003 in assay [2] (peptide modifications: H2AR3me2a, binder concentration: 10 nM); 0.0113 ± 0.00033 in assay [2] (peptide modifications: H2AR3me2a, binder concentration: 100 nM); 0.00119 ± 9.3e-05 in assay [3] (setting [5]); 0.00143 ± 2.4e-05 in assay [3] (setting [6]). Besides, the “peptide microarray binding signal” value in assay [4] (setting [5]) was 0.000483 ± 1.2e-05; in assay [4] (setting [6]), 0.00075 ± 7.9e-06.

Consider SGRGKQGGKARAK [H2A 1-13 S G Rme2s G K Q G G K A R A K], for which the “peptide microarray binding signal” value was 0.00696 ± 0.0016 in assay [1] (peptide modifications: H2AR3me2s, binder concentration: 50 nM); 0.0101 ± 0.00014 in assay [1] (peptide modifications: H2AR3me2s, binder concentration: 500 nM); 0.00519 ± 0.00018 in assay [2] (peptide modifications: H2AR3me2s, binder concentration: 10 nM); 0.00893 ± 0.00025 in assay [2] (peptide modifications: H2AR3me2s, binder concentration: 100 nM); 0.00108 ± 4.1e-05 in assay [3] (setting [7]); 0.00183 ± 9.6e-05 in assay [3] (setting [8]). Also, the figures for the “peptide microarray binding signal” value in assay [4] (setting [7]) and in assay [4] (setting [8]) were 0.000755 ± 7.7e-05 and 0.000923 ± 2.5e-05, respectively.

In the case of SGRGKQGGKARAK [H2A 1-13 Sph G R G Kac Q G G K A R A K], the “peptide microarray binding signal” value was 0.00298 ± 3.8e-05 in assay [1] (peptide modifications: H2AS1ph H2AK5ac, binder concentration: 50 nM); 0.00752 ± 0.00011 in assay [1] (peptide modifications: H2AS1ph H2AK5ac, binder concentration: 500 nM); 0.00292 ± 9.7e-05 in assay [2] (peptide modifications: H2AS1ph H2AK5ac, binder concentration: 10 nM); 0.00276 ± 0.00011 in assay [2] (peptide modifications: H2AS1ph H2AK5ac, binder concentration: 100 nM); 0.000264 ± 5.6e-06 in assay [3] (setting [9]); 0.000685 ± 7.2e-06 in assay [3] (setting [10]). In addition, the “peptide microarray binding signal” value in assay [4] (setting [9]) turned out to be 0.000257 ± 2.7e-06; in assay [4] (setting [10]), 0.000577 ± 6.2e-06.

For the molecule SGRGKQGGKARAK [H2A 1-13 S G Rme G K Q G G K A R A K], the “peptide microarray binding signal” value in assay [1] (peptide modifications: H2AR3me1, binder concentration: 50 nM) was found to be 0.00254 ± 4.9e-05; in assay [1] (peptide modifications: H2AR3me1, binder concentration: 500 nM), 0.005096 ± 3.3e-05; in assay [2] (peptide modifications: H2AR3me1, binder concentration: 10 nM), 0.00286 ± 0.00013; in assay [2] (peptide modifications: H2AR3me1, binder concentration: 100 nM), 0.004039 ± 3.4e-05; in assay [3] (setting [11]), 0.000491 ± 9.7e-06; in assay [3] (setting [12]), 0.000514 ± 5.5e-06. Besides, the figures for the “peptide microarray binding signal” value in assay [4] (setting [11]) and in assay [4] (setting [12]) were 0.000181 and 0.000404 ± 8.8e-06, respectively.

Turning to SGRGKQGGKARAK [H2A 1-13 Sph G R G K Q G G K A R A K], the “peptide microarray binding signal” value in assay [1] (peptide modifications: H2AS1ph, binder concentration: 50 nM) was 0.00235 ± 3.8e-05; in assay [1] (peptide modifications: H2AS1ph, binder concentration: 500 nM), 0.00462 ± 0.00011; in assay [2] (peptide modifications: H2AS1ph, binder concentration: 10 nM), 0.002148 ± 1.2e-05; in assay [2] (peptide modifications: H2AS1ph, binder concentration: 100 nM), 0.00312 ± 0.00029; in assay [3] (setting [13]), 0.000208 ± 2.2e-06; in assay [3] (setting [14]), 0.000342 ± 3.8e-06. For the same molecule, the entries for the “peptide microarray binding signal” value in assay [4] (setting [13]) and in assay [4] (setting [14]) were 0.000166 ± 3.6e-06 and 0.000231 ± 2.6e-06, respectively.

Take SGRGKQGGKARAK [H2A 1-13 Sph G Rcit G K Q G G K A R A K]: the “peptide microarray binding signal” value in assay [1] (peptide modifications: H2AS1ph H2AR3cit, binder concentration: 50 nM) turned out to be 0.00392 ± 8.1e-05; in assay [1] (peptide modifications: H2AS1ph H2AR3cit, binder concentration: 500 nM), 0.00486 ± 5.6e-05; in assay [2] (peptide modifications: H2AS1ph H2AR3cit, binder concentration: 10 nM), 0.00167 ± 3e-05; in assay [2] (peptide modifications: H2AS1ph H2AR3cit, binder concentration: 100 nM), 0.00283 ± 0.0002; in assay [3] (setting [15]), 0.000472 ± 2.6e-05; in assay [3] (setting [16]), 0.000514 ± 1.1e-05. Moreover, the “peptide microarray binding signal” value came to 0.000272 ± 4.9e-06 in assay [4] (setting [15]) and 0.000692 ± 7.3e-06 in assay [4] (setting [16]).

Consider SGRGKQGGKARAK [H2A 1-13 S G Rme G Kac Q G G K A R A K], for which the “peptide microarray binding signal” value is 0.00467 ± 0.00064 in assay [1] (peptide modifications: H2AR3me1 H2AK5ac, binder concentration: 50 nM); 0.00424 ± 0.00012 in assay [1] (peptide modifications: H2AR3me1 H2AK5ac, binder concentration: 500 nM); 0.002507 ± 1.4e-05 in assay [2] (peptide modifications: H2AR3me1 H2AK5ac, binder concentration: 10 nM); 0.00305 ± 0.00059 in assay [2] (peptide modifications: H2AR3me1 H2AK5ac, binder concentration: 100 nM); 0.000434 ± 2.9e-05 in assay [3] (setting [17]); 0.000571 in assay [3] (setting [18]). For the same molecule, the entries for the “peptide microarray binding signal” value in assay [4] (setting [17]) and in assay [4] (setting [18]) were 0.000242 ± 6.7e-06 and 0.000634, respectively.

Take SGRGKQGGKARAK [H2A 1-13 S G Rcit G K Q G G K A R A K]: the “peptide microarray binding signal” value stood at 0.00257 ± 6.9e-05 in assay [1] (peptide modifications: H2AR3cit, binder concentration: 50 nM); 0.00614 ± 6.4e-05 in assay [1] (peptide modifications: H2AR3cit, binder concentration: 500 nM); 0.00137 ± 3.3e-05 in assay [2] (peptide modifications: H2AR3cit, binder concentration: 10 nM); 0.00262 ± 0.0002 in assay [2] (peptide modifications: H2AR3cit, binder concentration: 100 nM); 0.000245 ± 2.6e-06 in assay [3] (setting [19]); 0.000514 ± 5.5e-06 in assay [3] (setting [20]). In addition, the figures for the “peptide microarray binding signal” value in assay [4] (setting [19]) and in assay [4] (setting [20]) were 0.000181 and 0.000404 ± 4.4e-06, respectively.

Turning to SGRGKQGGKARAK [H2A 1-13 Sph G Rme G K Q G G K A R A K], the “peptide microarray binding signal” value in assay [1] (peptide modifications: H2AS1ph H2AR3me1, binder concentration: 50 nM) was found to be 0.0036 ± 0.00033; in assay [1] (peptide modifications: H2AS1ph H2AR3me1, binder concentration: 500 nM), 0.00495 ± 6.5e-05; in assay [2] (peptide modifications: H2AS1ph H2AR3me1, binder concentration: 10 nM) it was 0.00346 ± 0.00011; in assay [2] (peptide modifications: H2AS1ph H2AR3me1, binder concentration: 100 nM), 0.00446 ± 0.00061; in assay [3] (setting [21]), 0.000566 ± 1.9e-05; in assay [3] (setting [22]), 0.000799 ± 8.3e-06. Moreover, the figures for the “peptide microarray binding signal” value in assay [4] (setting [21]) and in assay [4] (setting [22]) were 0.000287 ± 2.9e-06 and 0.000807 ± 1.5e-05, respectively.

Regarding SGRGKQGGKARAK [H2A 1-13 S G R G K Q G G K A R A K], the “peptide microarray binding signal” value came out at 0.00364 ± 0.00013 in assay [1] (binder concentration: 50 nM); 0.00819 ± 0.00076 in assay [1] (binder concentration: 500 nM); 0.00298 ± 3.3e-05 in assay [2] (binder concentration: 10 nM); 0.00446 ± 7.4e-05 in assay [2] (binder concentration: 100 nM); 0.00034 ± 6.1e-06 in assay [3] (setting [23]); 0.000571 ± 1.1e-05 in assay [3] (setting [24]). Besides, the “peptide microarray binding signal” value in assay [4] (setting [23]) stood at 0.000242 ± 6.7e-06; in assay [4] (setting [24]), 0.000404 ± 4.4e-06.

Values taken from the supplement of paper PMC4022240.
